Here are results for seven compounds from PubChem BioAssay (EPA / NIEHS).

Read-out in experiment [1]: Monocyte Chemoattractant Protein-1 (MCP1), CCL2 (gene 6347)
Put plainly: BSK_LPS_MCP1: BioMAP Diversity Plus: LPS Assay for Monocyte Chemoattractant Protein-1 (MCP1) Biomarker Activity (AID 2283081).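 On AC50: co-culture stimulated with LPS; secreted MCP-1 protein quantified by ELISA in culture supernatant.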 The conditions noted are these: primary human HUVEC with PBMC; actives raise or lower the signal. The procedure, abridged: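 Values derive from bidirectional fitting against DMSO of ELISA-measured MCP-1 in a human primary endothelial and mononuclear cell co-culture, 24 h after chemical addition under LPS activation.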

Experiment [2] is described as follows: BSK_LPS_PGE2: BioMAP Diversity Plus: LPS Assay for Prostaglandin E2 (PGE2) Biomarker Activity (AID 2283082).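 On AC50: secreted prostaglandin E2 measured by ELISA in LPS-stimulated co-culture.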 The conditions noted are these: primary human HUVEC with PBMC; actives raise or lower the signal. The procedure, abridged: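 Primary human endothelial cells and blood mononuclear cells, co-cultured with LPS, receive test chemical; PGE2 ELISA follows at 24 h, with SRB-stained parallel cultures flagging cytotoxicity.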

Read-out in experiment [3]: Macrophage colony-stimulating factor (MCSF), CSF1 (gene 1435)
Put plainly: BSK_LPS_MCSF: BioMAP Diversity Plus: LPS Assay for Macrophage colony-stimulating factor (MCSF) Biomarker Activity (AID 2283083). Conditions: primary human HUVEC with PBMC; actives raise or lower the signal. The procedure, abridged: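 Bidirectional fit versus DMSO of ELISA-measured M-CSF in co-cultured human umbilical vein endothelial cells and PBMC, sampled 24 h after dosing.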

Read-out in experiment [4]: Tissue Factor, F3 (gene 2152)
Put plainly: BSK_LPS_TissueFactor: BioMAP Diversity Plus: LPS Assay for Tissue Factor Biomarker Activity (AID 2283084). Conditions: primary human HUVEC with PBMC; actives raise or lower the signal. The procedure, abridged:
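Read-out: CD142 ELISA, 24 h. System: LPS-driven human endothelial/PBMC co-culture. Analysis: up- or down-signal fitted against DMSO.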

Read-out in experiment [5]: Tumor necrosis factor (Homo sapiens) (UniProt P01375)
Put plainly: BSK_LPS_TNFa: BioMAP Diversity Plus: LPS Assay for Tumour Necrosis Factor alpha (TNFa) Biomarker Activity (AID 2283085).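 On AC50: TNFa protein level quantified by ELISA in the co-culture.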 The conditions noted are these: primary human HUVEC with PBMC; actives raise or lower the signal. Put shortly: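 ELISA-based TNFa endpoint in a human endothelial–PBMC co-culture sampled 24 h post-exposure. Curves were fitted in both directions using DMSO as baseline of activity.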

Read-out in experiment [6]: Vascular cell adhesion molecule 1 (VCAM1), VCAM1 (gene 7412)
Put plainly: BSK_LPS_VCAM1: BioMAP Diversity Plus: LPS Assay for Vascular cell adhesion molecule 1 (VCAM1) Biomarker Activity (AID 2283086). The conditions noted are these: primary human HUVEC with PBMC; actives raise or lower the signal. The procedure, abridged:
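Measured by ELISA: VCAM-1 in LPS-activated HUVEC/PBMC co-cultures 24 h after treatment. Values reflect bidirectional fitting with DMSO as baseline.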

Read-out in experiment [7]: CD38, CD38 (gene 952)
In words: BSK_SAg_CD38: BioMAP Diversity Plus: SAg Assay for CD38 Biomarker Activity (AID 2283087). The conditions noted are these: primary human HUVEC with PBMC; actives raise or lower the signal. The procedure, abridged: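 Measures CD38 on a human endothelial/PBMC co-culture driven by SEB and TSST-1, 24 h after compound exposure, using ELISA with fluorescence detection; DMSO defines baseline for bidirectional curve fitting.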

Read-out in experiment [8]: CD40, CD40 (gene 958)
Put plainly: BSK_SAg_CD40: BioMAP Diversity Plus: SAg Assay for CD40 Biomarker Activity (AID 2283088). Conditions: primary human HUVEC with PBMC; actives raise or lower the signal. Put shortly: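 Endpoint derived by fitting increases or decreases versus DMSO controls. CD40 is detected by fluorescence ELISA in a human vascular co-culture of endothelium and PBMC at 24 h.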

Read-out in experiment [9]: CD69, CD69 (gene 969)
In words: BSK_SAg_CD69: BioMAP Diversity Plus: SAg Assay for CD69 Biomarker Activity (AID 2283089).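 On AC50: cell surface CD69 protein quantified by ELISA with fluorescence detection.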 Conditions: primary human HUVEC with PBMC; actives raise or lower the signal. The procedure, abridged: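 Values derive from bidirectional fitting relative to DMSO vehicle. Cells: umbilical vein endothelium plus peripheral blood mononuclear cells, treated 24 h before fluorescent ELISA for CD69.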

Read-out in experiment [10]: Monocyte Chemoattractant Protein-1 (MCP1), CCL2 (gene 6347)
In words: BSK_SAg_MCP1: BioMAP Diversity Plus: SAg Assay for Monocyte Chemoattractant Protein-1 (MCP1) Biomarker Activity (AID 2283090). Conditions: primary human HUVEC with PBMC; actives raise or lower the signal. The procedure, abridged: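 Values derive from bidirectional fitting of ELISA-measured MCP1 against DMSO controls. Readings were taken 24 h after dosing human vascular endothelial cells co-cultured with peripheral blood mononuclear cells under superantigen stimulation.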

Read-out in experiment [11]: E-selectin (Homo sapiens) (UniProt P16581)
Put plainly: BSK_SAg_Eselectin: BioMAP Diversity Plus: SAg Assay for Eselectin Biomarker Activity (AID 2283091). The conditions noted are these: primary human HUVEC with PBMC; actives raise or lower the signal. Put shortly:
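Endpoint values derive from bidirectional fitting relative to DMSO, using ELISA-measured E-selectin in a human vascular co-culture (umbilical vein endothelium plus PBMC) sampled 24 h after dosing.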

Read-out in experiment [12]: Monokine induced gamma interferon (MIG), CXCL9 (gene 4283)
In words: BSK_SAg_MIG: BioMAP Diversity Plus: SAg Assay for Monokine induced gamma interferon (MIG) Biomarker Activity (AID 2283092). Conditions: primary human HUVEC with PBMC; actives raise or lower the signal. The procedure, abridged: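 Values reflect bidirectional fitting of ELISA-measured MIG against DMSO vehicle, taken 24 h after dosing of a co-culture of human umbilical vein endothelial cells and peripheral blood mononuclear cells.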

Experiment [13] is described as follows: BSK_SAg_PBMCCytotoxicity: PBMC Cytotoxicity Assessment in the BioMAP Diversity Plus: SAg Assay (AID 2283093).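 Further: PBMC viability measured as Alamar Blue reduction fluorescence at 546/580 nm; fitted both ways against DMSO so a hit may be loss or gain of signal.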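 On AC50: PBMC superantigen activated with SEB plus TSST-1 one hour after compound addition.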 Conditions: primary human HUVEC with PBMC. The procedure, abridged:
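Alamar Blue reduction (6 h, 546/580 nm) reports PBMC cytotoxicity after 90 h superantigen activation (SEB, TSST-1; 20 ng/mL final each) with 1 h compound pre-treatment. Gain or loss of signal fitted versus DMSO.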

Experiment [14] is described as follows: BSK_SAg_Proliferation: Cell Proliferation Assessment in the BioMAP Diversity Plus: SAg Assay (AID 2283095).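 Further: relative cell number as total protein by SRB absorbance in sub-confluent culture.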 Conditions: primary human HUVEC with PBMC. Put shortly: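 A human primary co-culture of umbilical vein endothelium and blood mononuclear cells receives compound; relative cell number is quantified at 96 h by SRB staining and 560 nm absorbance, with DMSO-referenced bidirectional curve fitting.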

Experiment [15] in a line: BSK_SAg_SRB: Viability Assessment in the BioMAP Diversity Plus: SAg Assay (AID 2283096).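 Further: cells read one day after compound addition; hits may be either gain or loss of signal compared with DMSO.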 The conditions noted are these: primary human HUVEC with PBMC. The procedure, abridged: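 This overt-cytotoxicity endpoint quantifies protein in human endothelial/PBMC co-cultures at 24 h using SRB absorbance (560 nm) after trichloroacetic acid fixation. Values reflect signal change from the DMSO negative control, fitted bidirectionally.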

Read-out in experiment [16]: Interleukin-8 (IL8), CXCL8 (gene 3576)
Put plainly: BSK_SAg_IL8: BioMAP Diversity Plus: SAg Assay for Interleukin-8 (IL8) Biomarker Activity (AID 2283094). The conditions noted are these: primary human HUVEC with PBMC; actives raise or lower the signal. The procedure, abridged:
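Primary human endothelial cells with PBMC, exposed 24 h; IL-8 determined by ELISA, analysed bidirectionally relative to DMSO.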

Active and inactive are the calls of the source. How the source made its calls: active means hit-call score of the fitted dose curve at least 0.9, where 1 is the maximum; inactive means score below 0.9.

Sequence of E-selectin (Homo sapiens) (P16581 whole entry, looked up): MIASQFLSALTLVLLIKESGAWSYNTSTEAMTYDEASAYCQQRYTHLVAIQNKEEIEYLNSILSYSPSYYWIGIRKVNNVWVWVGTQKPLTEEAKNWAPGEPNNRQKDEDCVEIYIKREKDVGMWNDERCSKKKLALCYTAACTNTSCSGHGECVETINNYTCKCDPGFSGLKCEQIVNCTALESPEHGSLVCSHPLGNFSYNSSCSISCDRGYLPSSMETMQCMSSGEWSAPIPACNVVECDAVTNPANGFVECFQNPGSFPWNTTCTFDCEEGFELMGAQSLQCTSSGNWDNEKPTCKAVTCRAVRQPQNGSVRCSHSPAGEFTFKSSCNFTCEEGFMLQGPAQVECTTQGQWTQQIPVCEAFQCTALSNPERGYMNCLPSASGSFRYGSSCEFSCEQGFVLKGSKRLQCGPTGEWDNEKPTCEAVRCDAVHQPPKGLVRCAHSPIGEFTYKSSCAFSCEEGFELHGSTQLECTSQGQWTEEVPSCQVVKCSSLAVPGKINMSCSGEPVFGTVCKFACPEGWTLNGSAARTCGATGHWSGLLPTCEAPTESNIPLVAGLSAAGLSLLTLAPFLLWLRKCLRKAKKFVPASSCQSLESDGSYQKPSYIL
Sequence of Tumor necrosis factor (Homo sapiens) (P01375 whole entry, looked up): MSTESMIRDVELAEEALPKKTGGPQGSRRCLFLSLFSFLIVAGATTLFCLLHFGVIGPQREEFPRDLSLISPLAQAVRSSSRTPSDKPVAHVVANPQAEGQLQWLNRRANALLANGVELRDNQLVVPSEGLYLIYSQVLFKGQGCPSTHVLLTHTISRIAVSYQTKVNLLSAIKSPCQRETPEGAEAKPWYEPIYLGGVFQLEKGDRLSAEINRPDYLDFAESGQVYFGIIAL

Consider `CCOC(=O)CC(=O)CCl`, for which the AC50 in experiment [1] was 26.1 µM (active); in experiment [2], 29 µM (active); in experiment [3] it was 20 µM (active); in experiment [4], 33.1 µM (active); in experiment [5], 34.9 µM (active); in experiment [6] it was 7.27 µM (active). For the same compound, the AC50 in experiment [7] is 24.6 µM (active); in experiment [8] it was 20 µM (active); in [9], 27 µM (active); in experiment [10], 20 µM (active); in experiment [11] it was 20 µM (active); in experiment [13] it was 9.62 µM (active). Further, the AC50 in [14] was 16.2 µM (active). For the same compound, the result in experiment [12] was inactive.

As for `CCOP(=S)(OCC)OP(=S)(OCC)OCC`, the outcome in experiment [1], in experiment [2], in [3], in experiment [4], in experiment [5] and in [8] was inactive. Besides, the outcome in [10], in experiment [12] and in [15] was inactive. Also, the AC50 was 20 µM (active) in experiment [6]; 31.8 µM (active) in experiment [7]; 30.1 µM (active) in [9]; 35.4 µM (active) in experiment [11]; 25.3 µM (active) in experiment [13]; 20 µM (active) in experiment [14].

Consider `Cc1ccc(OP(=O)(Oc2ccc(C)cc2C)Oc2ccc(C)cc2C)c(C)c1`, for which the AC50 was 20 µM (active) in experiment [1]; 10.7 µM (active) in experiment [3]; 34.1 µM (active) in [5]; 20 µM (active) in experiment [8]; 20 µM (active) in experiment [9]; 5.89 µM (active) in [10]. Besides, the figures for the AC50 in experiment [13], in experiment [16] and in experiment [14] were 20 µM (active), 4.7 µM (active) and 12.9 µM (active), respectively. Moreover, the outcome in experiment [2], in [4], in experiment [7], in experiment [11] and in experiment [12] was inactive.

Take `CC(C)=CC1C(C(=O)OCc2cccc(Oc3ccccc3)c2)C1(C)C` (stereo unspecified): the outcome in experiment [1], in [2], in [3], in experiment [4], in experiment [5] and in [6] was inactive. Further, the result in experiment [7], in experiment [8], in [9], in [10], in experiment [12] and in experiment [13] was inactive. For the same compound, the values for the AC50 in experiment [11] and in experiment [14] were 6.45 µM (active) and 26.3 µM (active), respectively.

On to `CC(C)(COCC1CO1)COCC1CO1` (stereo unspecified), for which the result in experiment [1], in experiment [2], in [3], in experiment [4], in [5] and in [6] was inactive. Also, the result in experiment [7], in experiment [8], in [10], in experiment [12], in [13] and in experiment [16] was inactive. Further, the AC50 in experiment [9] was 20 µM (active); in experiment [11], 20 µM (active); in experiment [14], 36.7 µM (active).

Turning to `N#CCCC(Br)(C#N)CBr` (stereo unspecified), the AC50 was 11 µM (active) in [1]; 10.6 µM (active) in [3]; 21.4 µM (active) in experiment [4]; 13 µM (active) in experiment [5]; 9.05 µM (active) in [6]; 10.2 µM (active) in experiment [7]. Moreover, the AC50 in experiment [8] is 11.2 µM (active); in [9] it was 17 µM (active); in experiment [10], 20 µM (active); in [11], 20 µM (active); in experiment [12], 30 µM (active); in experiment [13] it was 2.52 µM (active). Further, the AC50 in experiment [14] was 1.12 µM (active). Moreover, in experiment [2], the outcome was inactive.

`O=[N+]([O-])c1cccc2ccccc12`: the outcome in experiment [1], in [2], in [3], in experiment [4], in experiment [5] and in experiment [6] was inactive. Further, the outcome in [7], in experiment [8], in experiment [9], in [10], in [11] and in experiment [12] was inactive. Also, the result in experiment [13], in experiment [14] and in experiment [15] was inactive.

As usually defined, the AC50 is the concentration at which the activity in the assay is half-maximal.
